Only a selection was taken, and hits are over-represented in it overall.
BL2 CD40 inh – inhibitors of CD40-induced NF-kB signaling, primary screen, BL2 cells, luciferase reporter, single point; actives 0.94% (n = 83,000); inhibition, % at 10 µM; CD40L-induced, 4 h;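 active = mean inhibition of at least 50% with a set share of replicates also reaching that level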;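 note: 0% = neutral control wells and 100% = IKK inhibitor VII at 50 µM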
An asterisk follows results filed as active; [ ] = remark or other dose.

SMILES | BL2 CD40 inh
O=C(C[C@H]1CC[C@H](NC(=O)CN2CCOCC2)[C@H](CO)O1)NC1CCC1 | -0.7[25 µM]
Cc1csc(NC(=O)c2cc3c(s2)CCC3)n1 | 34.3
CCCN(CC(=O)Nc1ccccc1C)C(=O)CCN1C(=O)c2cccc([N+](=O)[O-])c2C1=O | 0.3
Cc1c(CCOC(=O)C23CC4CC(CC(C)(C4)C2)C3)sc[n+]1CC(=O)c1ccccc1 | 41.9
Cc1ccc(S(=O)(=O)N2CCCC2CNC(=O)c2ccc3c(c2)OCO3)cc1 (centres undefined) | 37.6*
COc1ccc(OCC(=O)c2c(O)c3ccccc3oc2=O)cc1 | -1.1
CC1CCC(NC(=O)COC(=O)CSc2ccc(C(N)=O)cc2[N+](=O)[O-])CC1 (centres undefined) | 6.5
C[C@H](CO)N1C[C@H](C)[C@@H](CN(C)Cc2ccncc2)Oc2ccc(NS(=O)(=O)c3ccc(F)cc3)cc2CC1=O | 0.1[25 µM]
C[C@H](CO)N1C[C@H](C)[C@H](CN(C)C(=O)c2cc(Cl)cc(Cl)c2)OCc2ccccc2-c2c(n(C)c3ccccc23)C1=O | 41.7[25 µM]
C[C@@H]1CN([C@H](C)CO)C(=O)CCCn2cc(nn2)CO[C@@H]1CN(C)S(=O)(=O)c1ccc2ccccc2c1 | 5.5[25 µM]
CO[C@@H]1CN(C)C(=O)c2ccc(NC(=O)C3CCC3)cc2OC[C@H](C)N(Cc2cccnc2)C[C@@H]1C | 0.5
COc1cc2c(cc1OC)CN(CC(=O)NC(=O)NC(C)(C)C)CC2 | -0.1
CCCCCC(=O)N/N=C/c1ccc([N+](=O)[O-])o1 | 6.7
O=C(NCCc1ccccc1)c1ccc2nccnc2c1 | 72.2*
Cc1ccccc1OCC(=O)Nc1ccc2c(c1)Cc1ccccc1-2 | 7.0
O=C(/C=C\Nc1ccccc1Br)c1ccc2c(c1)OCO2 | 57.4*
Cc1ccc(-c2nn(-c3ccccc3)cc2C(=O)NCC2CCCO2)cc1 (centres undefined) | -20.4
C[C@@H]1CN([C@@H](C)CO)C(=O)c2ccccc2-c2ccccc2CO[C@@H]1CN(C)Cc1ccccc1 | 15.0
CC(C)CCNC(=O)C1CCN(c2nc3ccccc3o2)CC1 | -2.7
CCCC(=O)Nc1ccc(C(=O)COC(=O)c2c(C)noc2C)cc1 | 5.9
N#Cc1c(NCCCO)nc(NCc2ccccc2)c2c1CCN(Cc1ccccc1)C2 | -1.2
COCCn1c(C)cc(C(=O)COC(=O)c2ccc(Cl)c(S(N)(=O)=O)c2)c1C | 20.5*
COc1cc(C(=O)ON=C2C3CC4CC(C3)CC2C4)cc(OC)c1OC | -6.8
O=C1C=C(c2c(O)ccc3ccccc23)c2ccccc2C1=O | 72.7*
CN(C[C@H]1[C@H](c2ccccc2)[C@@H](CO)N1C(=O)C1CC1)C(=O)c1ccccn1 | -7.5[25 µM]
SMILES | BL2 CD40 inh
COc1cccc(-c2cn(CC[C@H]3CC[C@H](NC(=O)CC4CC4)[C@@H](CO)O3)nn2)c1 | 5.6
O=C1Nc2ccccc2CCc2ccccc21 | 3.1
C[C@H]1CN([C@@H](C)CO)C(=O)c2c(c3ccccc3n2C)-c2ccccc2CO[C@@H]1CN(C)Cc1ccc(C(F)(F)F)cc1 | 15.5
NC(c1csc(NC(=O)Nc2cccc(Cl)c2)n1)c1ccccc1Cl (centres undefined) | 59.0*
CN(CC(=O)Nc1ccc(N2CCOCC2)cc1)C(=O)CCNC(=O)c1ccccc1Cl | -3.7
Cc1ccc(SCC(=O)Nc2cccc(S(=O)(=O)N3CCOCC3)c2)cc1C | 8.1
CO[C@@H]1CN(C)C(=O)c2cc(NS(C)(=O)=O)ccc2OC[C@H](C)N(C(=O)C2CCOCC2)C[C@H]1C | -7.5[25 µM]
Cc1ccc(/C=C/c2nc3ccccc3s2)s1 | 74.7*
COc1ccc(S(=O)(=O)N(Cc2cccnc2)Cc2cc3ccccc3[nH]c2=O)cc1 | 6.2
CSc1nnc(CNC(=O)C23CC4CC(CC(C4)C2)C3)n1Cc1ccccc1 | 8.2
COC(=O)c1ccc(CSc2nnc3c(Cl)cc(Cl)cn23)o1 | 67.1*
CC(C)S(=O)(=O)c1csc(C(=O)NN)c1Cl | -4.0
CC12CCC(CC1)C(C)(C)O2 | 8.4
O=C(C[C@H]1C=C[C@@H](NC(=O)c2cccc(F)c2)[C@H](CO)O1)NCc1ccccc1 | 2.5
CN1CCN(C(=O)C[C@@H]2CC[C@@H]3[C@H](COC[C@H](O)CN3C(=O)Nc3ccc4c(c3)OCO4)O2)CC1 | -37.3[25 µM]
O=C(COC(=O)c1ccccc1C(=O)c1ccc(Cl)c([N+](=O)[O-])c1)NC1CC1 | 97.5*
CCCCCOc1ccc(C(=O)CCC(=O)NC(C)c2ccc(S(N)(=O)=O)cc2)cc1 (centres undefined) | 1.6
O=c1c2ccccc2nc(SCc2cc(F)cc3c2OCOC3)n1Cc1ccco1 | 4.9
O=C(CCN1CCCCC1)NCC[C@H]1CC[C@@H](NS(=O)(=O)c2cccc(Cl)c2)[C@@H](CO)O1 | -2.2[25 µM]
C[C@@H]1CN([C@@H](C)CO)C(=O)c2c(c3ccccc3n2C)-c2ccccc2CO[C@H]1CN(C)S(=O)(=O)c1ccc([N+](=O)[O-])cc1 | 55.3*[25 µM]
CO/N=C(\Cn1ncc(N2CCOCC2)c(Br)c1=O)c1ccc(Cl)cc1 | 25.2
COCCCNC(=O)c1ccc([N+](=O)[O-])cc1 | -4.0
O=C(Nc1ccc(C(F)(F)F)cc1)Nc1ccc2c(c1)[C@@H]1C[C@@H](CC(=O)N3CCc4ccccc4C3)O[C@H](CO)[C@@H]1O2 | 32.2[25 µM]
c1ccc2c(-c3nc4ccccc4[nH]3)cccc2c1 | -2.5
O=C1c2cccc3c([N+](=O)[O-])ccc(c23)C(=O)N1Cc1cccnc1 | 83.6*
SMILES | BL2 CD40 inh
Cc1cc(C)c2nc(C(F)(F)F)c(C#N)c(N)c2c1 | 20.2
COCCNC(=O)C1(C)CCCN(C(=O)c2ccc(OC)cc2OC)C1 (centres undefined) | 4.8
CC(C)Oc1ccc(N2CC(C(=O)Nc3ccccn3)CC2=O)cc1 (centres undefined) | 11.7
O=C1C[C@@H](c2ccccc2)C(=O)N[C@@H](c2ccccc2)C/C=C\C[C@H](c2ccccc2)N1 | -9.8[25 µM]
COc1ccc2[nH]c(=O)c(CN(Cc3cccs3)S(=O)(=O)c3cccc4nsnc34)cc2c1 | 55.4*
O=C1CC(N2CCN(c3ccccc3)CC2)C(=O)N1Cc1ccc(Cl)cc1 (centres undefined) | 7.1
CN1C(=O)c2cc(NC(=O)c3ccccc3Cl)ccc2OC[C@H]2O[C@@H](CC(=O)Nc3ccc4c(c3)CCC4)CC[C@@H]21 | -6.1[25 µM]

Bioassay records from PubChem.
